IEC-6 tox-1: kills IEC-6 intestinal cells in KLF5 counter-screen | IEC-6 cytotoxicity, luminescence viability | inhibition, % at 5 µM | hit rate 0.78% among 290,000 | AID 1825
KLF5 inh: suppresses KLF5 promoter-driven expression. DLD-1 KLF5 promoter-luciferase reporter, luminescence. hit rate 0.23% among 290,000. inhibition, % at 5 µM. AID 1700;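 active = inhibition above a per-plate limit of that plate's mean compound inhibition plus 3 SD, cut at about 60% in these data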;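 note: higher means less KLF5 promoter-driven luciferase light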
Ba/F3 V617F tox: lowers viability of Ba/F3 cells expressing EpoR and JAK2V617F | hit rate 1.1% among 220,000 | inhibition, % at 5.6 µM | AID 1446 | ATP luminescence;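 active = inhibition above the campaign mean plus 3 SD over all tested compounds, cut at about 24% in these data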;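 note: cytokine-independent growth of Ba/F3 cells driven by EpoR plus mutant JAK2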
GPR7 antagonist: human neuropeptides B/W receptor 1 antagonism; P48145; inhibition, % at 4.4 µM; hit rate 1.1% among 290,000; GPR7-expressing cells, fluorescence antagonist assay; in the data active = inhibition above about 16%, passing the limit was not always enough;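 note: cells stimulated with the agonist NPW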
Target sequence (P48145 whole entry, looked up): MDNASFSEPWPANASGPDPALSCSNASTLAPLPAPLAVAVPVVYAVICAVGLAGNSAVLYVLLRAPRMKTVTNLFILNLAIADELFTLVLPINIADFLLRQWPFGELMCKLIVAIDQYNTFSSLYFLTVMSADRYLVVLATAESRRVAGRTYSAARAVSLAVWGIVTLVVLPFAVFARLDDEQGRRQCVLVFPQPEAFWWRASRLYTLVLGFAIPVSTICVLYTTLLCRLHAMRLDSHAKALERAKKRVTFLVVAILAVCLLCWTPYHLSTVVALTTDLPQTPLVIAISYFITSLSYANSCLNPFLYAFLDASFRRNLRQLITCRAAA
BaF3 tox: counter-screen for JAK2V617F inhibitors: parental Ba/F3 viability inhibitors; inhibition, % at 5.6 µM; hit rate 1.1% among 220,000; CellTiter-Glo ATP luminescence; AID 1486;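 active = inhibition above a per-campaign cutoff, the mean inhibition of all tested compounds plus 3 SD, cut at about 27% in these data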
DNA FID counter: fluorescent intercalator displacement, NS3 helicase counter-screen. inhibition, % at 7.9 µM. AID 1845. hit rate 0.17% among 290,000. DNA fluorescent intercalator displacement, fluorescence; in the data active = inhibition above about 37%;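 note: higher means more ethidium bromide displaced from hairpin DNA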
KLF5 confirm: confirmation of KLF5 inhibitors | shares compounds with KLF5 inh | DLD-1 KLF5 promoter firefly luciferase reporter, luminescence | inhibition, % at 4 µM | hit rate 79% among 610;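 active = inhibition above a set limit taken from the earlier primary screen, cut at about 63% in these data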
IEC-6 tox-2: counter-screen for KLF5 inhibitors: cytotoxicity in rat IEC-6 cells. shares compounds with KLF5 inh. IEC-6 rat intestinal cells, viability luminescence. hit rate 56% among 610. inhibition, % at 4 µM; in the data active = inhibition above about 23%;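 note: cells exposed to compounds for 48 hours before viability read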
IEC-6 tox confirm: confirmation of cytotoxic compounds in rat IEC-6 intestinal epithelial cells | shares compounds with IEC-6 tox-1 | IEC-6 rat intestinal epithelial viability, luminescence | inhibition, % at 5 µM | hit rate 63% among 1,900 | AID 1907
Numbers stand for hits; - = inactive; . = no result shown. A selection: hits, their analogues and other compounds. The true share with any hit is near 2.6%. Cut-off read from the data, not from the text of the source, unless noted: active = inhibition above about 22%; inactive = the rest.

SMILES | IEC-6 tox-1 | KLF5 inh | Ba/F3 V617F tox | GPR7 antagonist | BaF3 tox | DNA FID counter | KLF5 confirm | IEC-6 tox-2 | IEC-6 tox confirm
CCOc1ccc(Nc2cc(C)nc(-n3nc(C)cc3C)n2)cc1 | 84 | 81 | 77 | - | 81 | - | 81 | 56 | 52
CCOC(=O)c1cc2c(ccn2C)n1CC(=O)N(Cc1ccccc1)c1ccccc1 | 32 | - | - | - | - | - | . | . | -
CCOC(=O)c1ccc(S(=O)(=O)N2CCC(C(=O)OCC)CC2)cc1 | - | - | - | - | - | - | . | . | .
Cc1cc(C)c(S(=O)(=O)Nc2ccc3c4c(cccc24)CC3)c(C)c1 | 89 | 70 | 77 | - | 79 | - | 84 | 57 | 56
COc1cc(C(=O)N2CCN(c3cccc(C)c3C)CC2)cc(OC)c1OC | 82 | 72 | 70 | - | 71 | - | 75 | 59 | 58
COc1ccccc1-c1nnc2sc(-c3ccc(N(C)C)cc3)nn12 | 91 | 72 | 81 | - | 80 | - | 91 | 72 | 72
Cc1ccc(-c2csc(NC(=O)c3ccc(C)o3)n2)cc1 | - | - | - | - | - | - | . | . | .
Fc1ccc2[nH]c3c(NCc4ccccc4)ncnc3c2c1 | 33 | - | . | - | . | - | . | . | 30
Cc1ccc(NC(=O)c2cc(S(=O)(=O)N3CCOCC3)cs2)cc1 | 97 | - | . | - | . | - | . | . | -
CC(C)Cn1c(/C=N/Nc2nc3ccccc3[nH]2)nc2ccccc21 | - | - | - | - | - | - | . | . | .
O=c1[nH]cccc1-c1nc2ccccc2n1Cc1ccccc1F | - | - | . | - | . | - | . | . | .
CCN(CC)c1ccc(-c2nn3c(-c4n[nH]c5c4CCC5)nnc3s2)cc1 | 85 | 73 | 75 | - | 78 | - | 77 | 62 | 50
Cc1ccc(-n2c(SCC(=O)N3CCCc4ccccc43)nnc2-c2cccnc2)c(C)c1 | - | - | - | - | - | - | . | . | .
c1ccc(N2CC[N+]3(CCCC3)CC2)nc1 | - | - | - | - | - | - | . | . | .
Cc1ccnc(NC(=O)c2ccccc2NC(=O)c2ccc(Cl)cc2Cl)c1 | 78 | 67 | . | - | . | - | 69 | 49 | 59
CCCn1nc(C(=O)NCc2ccc3c(c2)OCO3)c2ccccc2c1=O | - | - | - | - | - | - | . | . | .
C=CCOC(=O)c1[nH]c2c(c1C)C(=O)CC(c1ccco1)C2 (configuration not stated) | 89 | 90 | 82 | - | 84 | - | 84 | 60 | 56
Cc1cc(=O)oc2cc(OCC(=O)Nc3cccc(S(=O)(=O)N(C)C)c3)ccc12 | - | - | - | - | - | - | . | . | .
O=C(Nc1ccc(Cc2ccncc2)cc1)c1cc(F)c(F)cc1Cl | 31 | - | - | - | - | - | . | . | 48
CCOc1ccc(S(=O)(=O)NCc2ccccn2)cc1NC(=O)c1ccccc1F | 88 | 70 | . | - | . | - | 81 | 55 | 58
COc1cc(-c2noc(C)c2/C=C/c2ccc(N)cc2)cc(OC)c1OC | 96 | 66 | . | - | . | - | 91 | 73 | 76
C#CC(=O)N(c1cc(OC)ccc1OC)C(C(=O)NC1CCCC1)c1cccs1 (configuration not stated) | 101 | - | 102 | - | 104 | - | . | . | 95
O=S(=O)([N-]c1nc2ccccc2nc1-n1cc[n+](Cc2ccccc2)c1)c1ccccc1 | - | - | - | - | - | - | . | . | .
CCc1cc(=O)oc2cc(OC3CCCCC3=O)ccc12 (configuration not stated) | - | - | . | - | . | - | . | . | .
CS(=O)(=O)Nc1ccc(C(=O)NCc2ccccn2)cc1 | - | - | - | - | - | - | . | . | .
SMILES | IEC-6 tox-1 | KLF5 inh | Ba/F3 V617F tox | GPR7 antagonist | BaF3 tox | DNA FID counter | KLF5 confirm | IEC-6 tox-2 | IEC-6 tox confirm
O=C(Nc1ccc(-n2cccn2)cc1)C1CCCCN1Cc1cccc2c1OCO2 (configuration not stated) | 54 | - | . | - | . | - | . | . | 37
COc1ccccc1NS(=O)(=O)c1cc(NC(=O)c2[nH]c(C)c(C(C)=O)c2C)ccc1N1CCOCC1 | - | - | - | - | - | - | . | . | .
COC(=O)c1cc(NC2c3ncccc3C(=O)N2Cc2ccccc2)cc(C(=O)OC)c1 (configuration not stated) | - | - | - | - | - | - | . | . | .
CCOc1cc(/C=N\Nc2nc(-c3ccc(C)cc3)c(NC(C)=O)s2)ccc1O | - | - | - | - | - | - | . | . | .
COc1cccc(C(=O)Nc2sc3c(c2C#N)CCN(C(C)=O)C3)c1 | 77 | 74 | 76 | - | 81 | - | 79 | 56 | 26
CC1CCc2c(sc(NC(=O)COC(=O)c3ccccc3NCc3ccco3)c2C#N)C1 (configuration not stated) | - | - | - | - | - | - | . | . | .
CCOc1ccc(/C=C/c2nc(C#N)c(NCCCOC)o2)cc1 | 74 | - | . | - | . | - | . | . | 61
CCOc1ccc(/C=N/Nc2ccc(Cl)nn2)c(O)c1 | 94 | 82 | . | - | . | - | - | - | -
N#CC(C#N)=C1C=CC=CN1/C(=C\c1ccco1)C(=O)c1ccccc1 | 74 | - | 92 | 39 | 71 | - | . | . | -
Clc1ccc2nc(C3CCN(Cc4nnnn4C4CCCCC4)CC3)[nH]c2c1 | - | - | - | - | - | - | . | . | .
COc1ccc(CN(C)S(=O)(=O)c2nnc(NC(=O)c3cccc(C)c3)s2)cc1OC | - | - | . | - | . | - | . | . | .
CC(C)c1ccc(Nc2ncccc2C(=O)O)cc1 | 58 | - | - | - | - | - | . | . | 26
CC(=O)c1ccc(NC(=O)COC(=O)CCN2C(=O)c3cccc([N+](=O)[O-])c3C2=O)cc1 | - | - | - | - | - | - | . | . | .
Cc1ccc(-c2nn(-c3ccccc3)cc2C(=O)NN2CCN(C)CC2)cc1 | - | - | - | - | - | - | . | . | .
O=C(NCCN1CCOCC1)c1ccc2c(c1)N(Cc1cccc(F)c1)C(=O)c1ccccc1S2 | - | - | - | - | - | - | . | . | .
COc1cc(-c2noc(C)c2C#Cc2ccccn2)cc(OC)c1OC | 82 | 62 | . | - | . | - | 71 | 61 | 62
